An excerpt weighted towards active compounds, which were near 17% of everything screened.
TGFb SMAD3 inh: inhibitors of TGF-b signaling | Potency, µM (series often up to 46.1 µM), without a hit: top-dose activity, negative = inhibition, hits mostly inhibitors | 1.2% of 410,000 active | HepG2 CAGA-GFP TGF-b/SMAD3 reporter, GFP fluorescence, 18 h; TGF-beta stimulated, 500 pg/mL final | AID 588855; further: on the % scale 0 is the no-effect control and ±100 the full control effect; nearly all actives have a fitted effect of over 65% in size
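Read-out: total well GFP (ex488/em500-530) summed from mean per-cell fluorescence. Cells: HEPG2 CAGA-GFP, 1% FBS DMEM, 18 h at 37 degrees C with 500 pg/mL final TGF-beta. Unstimulated wells served as the full-inhibition control; stimulated DMSO wells = 0%.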
HepG2 viability: counter-screen for TGF-b inhibitors: cytotoxicity in HepG2 cells; Potency, µM (doses to about 46.1 µM), without a hit: top-dose activity change, negative = cytotoxicity, actives largely listed as cytotoxic; 0.76% of 410,000 active; HepG2 CAGA-GFP viability, ATP luminescence, 18 h
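CellTiter-Glo luminescence gave cytotoxicity after 18 hours at 37 degrees C. The cells were HepG2 CAGA-GFP in 1% FBS DMEM, stimulated with 500 pg/mL TGF-beta after compound addition. %Activity was normalised to no-cell wells (complete cell-killing) and DMSO (no toxicity), and curves were fitted and classified.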
HT1080 IDH1KD tx: toxicity to HT-1080 IDH1 knockdown cells (counter line) | HT-1080 IDH1 knockdown viability, ATP luminescence, 48 h | Potency, µM (doses to about 46.1 µM), for the others: top-dose activity, negative = toxicity, most hits filed as cytotoxic | 2% of 360,000 active | AID 686971;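 further: 0% = DMSO wells and -100% = cell-free medium wells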
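Cytotoxicity counter-line: IDH1KD HT-1080, 48 h, CellTiter-Glo. Curves classed by r2, magnitude and activity.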
HT1080NT lethal: kills 2HG-producing HT-1080-NT fibrosarcoma cells. HT-1080-NT fibrosarcoma viability, CellTiter-Glo ATP luminescence, 48 h. Potency, µM (doses to about 46.1 µM), inactives show at the top dose activity, negative = less viability, most hits filed as cytotoxic. AID 686970. 1.6% of 360,000 active;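 further: NT is the 2HG producing partner of a matched IDH1 knockdown line; 0% = DMSO-treated cells and -100% = media-only wells without cells; nearly all actives have a fitted effect of over 55% in size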
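Viability of the 2HG-overproducing fibrosarcoma line after 48 hours of compound exposure at 37 degrees C was determined by luminescence with CellTiter-Glo, and concentration-effect curves were then fitted and categorized.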
TDP1 cell CPT: DT40-hTDP1 cell growth loss with CPT; Potency, µM (top dose mostly 46.2 µM), without a hit: top-dose activity change, negative = growth inhibition, usual class: inhibitors; chicken DT40 Tdp1-/-;hTDP1 cells + 20 nM CPT, ATP luminescence, 48 h; AID 686979; 12% of 420,000 active; further: on the % scale 0 is the no-effect control and ±100 the full control effect; nearly all actives have a fitted effect of over 55% in size
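Cell growth measured by CellTiter-Glo luminescence after a minimum 48 h, 37 C compound exposure with 20 nM CPT in Tdp1-knockout DT40 cells stably expressing hTDP1, seeded 400/well; qHTS titration format.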
DT40 TDP1 no CPT: qHTS for Inhibitors of human tyrosyl-DNA phosphodiesterase 1 (TDP1): qHTS in cells in absence of CPT; DT40 Tdp1-/- hTDP1 cells, no CPT, ATP luminescence, 48 h; Potency, µM (doses to about 46.2 µM), without a hit: top-dose activity change, negative = growth inhibition, hits mostly inhibitors; 15% of 420,000 active; further: on the % scale 0 is the no-effect control and ±100 the full control effect; nearly all actives have a fitted effect of over 55% in size
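Seeded 400 DT40-hTDP1 cells/well (vehicle DMSO, no 20 nM CPT); pinned compounds; ≥48 hr at 37 °C; CellTiter-Glo luminescence as viability measure.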
* hit, by the source's call; ? = inconclusive; / = not tested or not shown. The call rests on the fitted dose curve; in most records, active means well fitted curve in the direction sought with a large enough effect; inconclusive means small, poorly fitted or top-dose-only effect, or another doubt; inactive means no such curve, though single readings can be large; an effect the other way counts as inactive or inconclusive. Potency means the concentration at half of the fitted maximal effect.

SMILES	TGFb SMAD3 inh	HepG2 viability	HT1080 IDH1KD tx	HT1080NT lethal	TDP1 cell CPT	DT40 TDP1 no CPT
COc1ccc(C(=O)CCC(=O)N2CCN(c3ccc(N4CCOCC4)nn3)CC2)cc1	0%	0%	1%	7%	3%	-8%
COc1ccc(N(C(=O)COc2ccccc2OC)S(=O)(=O)c2ccc(Cl)cc2)cc1	?	-29%	/	/	16µM*	23µM*
CN1CCN(c2ccc(-c3cccc(NC(=O)COc4ccccc4)c3)nn2)CC1	0%	0%	0%	1%	?	21µM*
COc1ccc(-c2cc(C(F)F)n3ncc(C(=O)n4ccnc4C)c3n2)cc1	-25%	-3%	?	-25%	15µM*	18µM*
COc1cccc(C2=CC(c3cccs3)n3nnnc3N2)c1 (configuration not stated)	20%	-8%	8.2µM*	8.2µM*	2.3µM*	3.3µM*
COCCn1c(COc2cccc(OC)c2)nnc1SCC(=O)NC1CCCC1	1%	9%	8%	9%	0%	6%
CCOC(=O)c1c(C)[nH]c(C(=O)N(C)CC(=O)Nc2ccc(OCC)c(OCC)c2)c1C	-4%	-3%	11%	11%	-17%	?
Cn1cc(S(=O)(=O)N2CCOCC2)cc1C(=O)Nc1ccc(Cl)c(C(F)(F)F)c1	?	-34%	/	/	?	23µM*
Clc1ccc(CNc2nc3ccccc3c3nc(-c4cccnc4)nn23)cc1	3%	5%	/	/	-21%	?
Cc1cc(Br)ccc1NC(=O)CSCc1c(C)noc1C	-17%	-19%	14%	5%	?	-27%
COc1ccc(S(=O)(=O)N(Cc2nc(-c3cccc(C)c3)no2)C2CCCCC2)cc1	-8%	-8%	/	/	15µM*	?
COC(=O)c1ccc2nc(-c3ccc(C)cc3)c(Cc3cccc(Cl)c3)n2c1	/	/	-15%	-6%	16µM*	16µM*
COc1ccc(S(=O)(=O)NCc2cc(=O)n(C)c(=O)n2C)cc1C	2%	-2%	10%	6%	?	-5%
Cc1cccc(NC(=O)CCC2CCN(C(=O)c3ccc(C)s3)CC2)c1	-21%	-5%	-2%	-2%	-20%	4.1µM*
Cc1ccc2[nH]c(O)c(N=NC(=O)c3ccc(NS(=O)(=O)c4cccs4)cc3)c2c1	?	-7%	-4%	6%	15µM*	?
COC(=O)c1sccc1S(=O)(=O)Nc1ccc(S(N)(=O)=O)cc1	3%	-4%	19%	16%	1%	-3%
CN1CCN(C(=O)c2cc3c(c(-c4cccc(-c5cc6ccccc6o5)c4)n2)[C@H](CCO)N(S(=O)C(C)(C)C)C3)CC1 (some centres not stated)	-11%	-6%	-19%	-23%	?	?
Cc1ccccc1CS(=O)(=O)c1cn(CC(=O)N2CCC(C)CC2)c2ccccc12	-8%	-23%	10%	5%	-109%	13µM*
O=C(/C=C/c1ccccc1Cl)NC1CCS(=O)(=O)C1 (configuration not stated)	-7%	-3%	6%	7%	21µM*	18µM*
COc1ccc(OC)c(NC(=O)Cn2c(=O)n(-c3ccc(Cl)cc3)c(=O)c3c(C)c(C)sc32)c1	7%	-12%	/	/	?	?
CS(=O)(=O)N1CCc2cc(C(=O)Nc3ccc(COCC(F)(F)F)cc3)ccc21	0%	-41%	-4%	-24%	18µM*	?
Cc1ccc(S(=O)(=O)Nc2ccc3nc(N)sc3c2)cc1	-20%	-10%	?	-7%	13µM*	12µM*
Cc1nn(-c2ccccc2)c(C)c1NC(=O)COc1ccc(C#N)cc1	-1%	-11%	3%	8%	?	12µM*
COc1c(O[C@@H]2O[C@H](CO)[C@@H](O)[C@H](O)[C@H]2O)cc2c(c1OC)-c1ccc(SC)c(=O)cc1C(NC(C)=O)CC2 (some centres not stated)	-1%	-3%	?	?	8%	5%
O=C1CC(c2nnc(Cc3ccc(F)cc3)o2)CN1c1ccccc1 (configuration not stated)	4%	2%	/	/	6%	-3%
SMILES	TGFb SMAD3 inh	HepG2 viability	HT1080 IDH1KD tx	HT1080NT lethal	TDP1 cell CPT	DT40 TDP1 no CPT
CCOC(=O)/C=C/C(=O)Nc1ccc(S(=O)(=O)N(C)c2ccccc2)cc1	?	-3%	21µM*	?	1.8µM*	?
COc1ccc(CN2CCN(S(=O)(=O)c3ccc(NC(C)=O)cc3)CC2)cc1OC	?	-33%	-5%	2%	?	?
Cc1cc(Nc2ccccc2)n(-c2ccc(Br)cc2)n1	1%	5%	?	?	18µM*	?
COc1ccccc1OCc1ccc(C(=O)N2CCCCC2)o1	-6%	-7%	8%	0%	2%	0%
COc1ccc(OC)c(-c2nn(-c3ccccc3)cc2C(=O)NC2(C)CCS(=O)(=O)C2)c1 (configuration not stated)	-9%	-6%	0%	2%	5%	-19%
COc1ccccc1CNc1nc(-c2ccccc2CO)c2sccc2n1	-6%	-20%	-22%	-16%	?	?
NC(CCC(=O)NC(CCSC(CC(=O)O)C(=O)O)C(=O)NCC(=O)O)C(=O)O (configuration not stated)	/	/	/	/	-7%	-4%
Cn1c(=O)c2c(nc(NCCCO)n2CCc2ccccc2)n(C)c1=O	-25%	-2%	-1%	10%	-13%	-30%
CCN(CC)C(=O)c1[nH]cnc1C(=O)Nc1ccc(Cl)cc1	7%	-16%	6%	7%	-2%	-1%
CN1CCN(c2ccc(S(=O)(=O)N3CCCCC3)cc2NC(=O)c2cccc([N+](=O)[O-])c2)CC1	0%	-21%	-5%	-4%	-23%	-21%
Cc1ccc(C(=O)N2CCC(C(=O)c3ccc(Cl)cc3)CC2)cc1	?	-20%	-11%	?	?	12µM*

Screens (PubChem)
